From PubChem BioAssay (EPA / NIEHS)
Records with an inconclusive call do not appear. Calls of active or inactive are those of the source. How the source made its calls: active means hit-call score of the fitted dose curve at least 0.9, where 1 is the maximum; inconclusive means response in the unintended direction; inactive means score below 0.9.

biological target: human Peroxisome Proliferator-activated Receptor alpha (PPARa), PPARA (gene 5465) (UniProt Q07869); test: ATG_PPARa_TRANS: Attagene TRANS-FACTORIAL HepG2 Assay for human Peroxisome Proliferator-activated Receptor alpha (PPARa) (AID 2283001);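 on AC50: potency for gain of reporter signal over DMSO so agonist or activator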
Description: ATG_TRANS is a cell-based, multiplexed-readout assay that uses HepG2, a human liver cell line, with measurements taken at 24 hours after chemical dosing in a 24-well plate.ATG_PPARa_TRANS is one of 30 assay component(s) measured or calculated from the ATG_TRANS assay. It is designed to make measurements of mRNA induction, a form of inducible reporter, as detected with fluorescence intensity signals by Reverse transcription polymerase chain reaction (RT-PCR) and Capillary electrophoresis technology.Data from the assay component ATG_PPARa_TRANS was analyzed into 1 assay endpoint. This assay endpoint, ATG_PPARa_TRANS, was analyzed in the positive analysis fitting direction relative to DMSO as the negative control and baseline of activity. Using a type of inducible reporter, measures of mRNA for gain-of-signal activity can be used to understand the reporter gene at the transcription factor-level as they relate to the gene PPARA. Furthermore, this assay endpoint can be referred to as a primary readout, because this assay has produced multiple assay endpoints where this one serves a reporter gene function. To generalize the intended target to other relatable targets, this assay endpoint is annotated to the nuclear receptor intended target family, where the subfamily is non-steroidal.
Human liver HepG2 cells are transiently transfected with multiple reporter transcription units (MRTUs) in 6-well plates using FuGene 6 reagent (Roche; 3 ml FuGene/1 mg DNA). The MRTU constructs are regulated by a cis-regulating element (promoter). […] A major difference between the CIS and TRANS system is that in CIS activities of endogenous TFs are measured, whereas the TRANS assay evaluates changes in activities of exogenous, chimeric NR-Gal4 proteins. […] At the end of 24 hour incubation, total RNA was isolated using TriZol reagent (Invitrogen). The isolated RNA is then reverse-transcribed using oligo(dT) primer and Mo-MLV reverse transcriptase (Invitrogen) with DNAse I (Ambion) treatment for 30 min. The one-tenth of the produced cDNA was amplified by PCR using Taq DNA polymerase (Invitrogen) and two reporter sequence-specific primers. The PCR products were fluorescently labeled by primer extension with 6-arboxyfluorescein (6-FAM) 5'-labeled reporter sequence-specific primer (2 min at 95 C, 20 s at 68 C and 10 min at 72 C) and these products were digested with 5U of HpaI (New England Biolabs) for 2h at 37 C. The fragments were purified using Qiaquick PCR columns (Qiagen), analyzed on an ABI 3130xL genetic analyzer (Applied Biosystems) with peak positions identified by using a set of X-rhodamine (ROX)-labeled MapMarker1000 molecular weight standards (BioVentures). The raw capillary electrophoresis data was processed using Attagraph software (Attagene).

human Peroxisome Proliferator-activated Receptor alpha (PPARa), PPARA (gene 5465), sequence (Q07869 whole entry, looked up): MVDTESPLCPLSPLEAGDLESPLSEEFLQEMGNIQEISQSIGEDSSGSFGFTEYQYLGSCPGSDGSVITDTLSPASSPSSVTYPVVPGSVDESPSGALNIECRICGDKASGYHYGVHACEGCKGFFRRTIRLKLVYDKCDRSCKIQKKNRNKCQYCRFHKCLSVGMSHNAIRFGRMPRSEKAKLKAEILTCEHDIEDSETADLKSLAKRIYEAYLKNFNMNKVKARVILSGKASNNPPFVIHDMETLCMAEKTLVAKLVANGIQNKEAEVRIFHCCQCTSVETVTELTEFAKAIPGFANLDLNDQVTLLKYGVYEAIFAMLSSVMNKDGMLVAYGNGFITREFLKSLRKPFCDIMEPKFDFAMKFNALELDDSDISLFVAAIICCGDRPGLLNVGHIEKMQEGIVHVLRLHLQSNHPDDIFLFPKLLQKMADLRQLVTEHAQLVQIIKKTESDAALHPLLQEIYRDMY

outcome, inactive:
Cc1cnc(NC(=O)C2=C(O)c3ccccc3S(=O)(=O)N2C)s1
NC(=O)C1CO1 (stereo not given)
CCCCC(CC)COC(=O)c1ccccc1 (stereo not given)
CCCCCCCCCCOC(C)=O
Cc1ccc2oc(=O)ccc2c1
C=CC(C)(C)C
CCc1ccc2c(c1)C(=O)c1ccccc1C2=O
CC/C=C\CCOC(=O)CCCCC
C=CC(=O)OCCOC(=O)C=C
O=C(c1ccc(O)cc1)c1ccc(O)cc1O
c1ccc2c(c1)ccc1cc3c(ccc4ccccc43)cc12
COc1ccc([C@@H]2CC(=O)c3c(O)cc(O[C@@H]4O[C@H](CO[C@@H]5O[C@@H](C)[C@H](O)[C@@H](O)[C@H]5O)[C@@H](O)[C@H](O)[C@H]4O)cc3O2)cc1OC
CCN(CC)c1ccc(C(=O)c2ccccc2C(=O)O)c(O)c1
CCCCCCCOC(=O)CCC
CC(=O)Oc1ccc(C)cc1
[Cl][In]([Cl])[Cl]
CC(CC=O)CCCC(C)(C)O (stereo not given)
CCCCCCCC[N+](C)(CCCCCCCC)CCCCCCCC
O=C1CCCCCN1SSN1CCCCCC1=O
O=S(=O)(O)CC(O)CCl (stereo not given)
CCCC(C)CCC(C)=O (stereo not given)
N#[N+]c1ccc2c(S(=O)(=O)[O-])cccc2c1O
CC(=O)CC(N)=O
CCC(CO)CO
CN1C(=O)N(C)C(O)C1O (stereo not given)
CN(C)c1ccc(C(=N)c2ccc(N(C)C)cc2)cc1
Clc1nc2ccccc2s1
NC(=O)NNC(N)=O
OC1OCCOC1O (stereo not given)
C=CC(=O)OCCOC1C2CCC1C1CC=CC12 (stereo not given)
CC(C)C1=CC2=CC[C@@H]3[C@](C)(CCC[C@@]3(C)C(=O)O)[C@H]2CC1
COc1ccc2nc(N)sc2c1
CCN(CCC#N)c1ccc(N=Nc2c(Cl)cc([N+](=O)[O-])cc2Cl)cc1
COC(=O)c1c(C)cc(O)c(C)c1O

AC50, active:
CCCCC/C=C\C/C=C\CCCCCCCC(=O)OC 32 µM
CCCCCCCC/C=C\CCCCCCCC(=O)OCCO 8.71 µM
CCCCCCCCCCOS(=O)(=O)O 27.6 µM
CC(C)c1ccc2c(c1)CC[C@H]1[C@](C)(CN)CCC[C@]21C 6.09 µM
C=CC(=O)OCC(Br)CBr (stereo not given) 144 µM
[Cl][Bi]([Cl])([c]1ccccc1)([c]1ccccc1)[c]1ccccc1 5.11 µM
